Screens from PubChem.
PfHsp90 yeast 2: inhibits growth of yeast expressing Plasmodium falciparum Hsp90; inhibition, % at 9.4 µM; AID 504621; S. cerevisiae expressing PfHsp90, BacTiter-Glo ATP, 48 h; yeast lacking PDR1 and PDR3 efflux regulators; actives 0.32% (n = 310,000);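 active = every replicate shows inhibition above about 80%, whatever the replicate mean, limit read from the data; inconclusive = mean inhibition reaches the set limit but some replicate falls short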;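 also: 0% = DMSO neutral controls and 100% = 20 µM radicicol positive controls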
ARNT TACC3 PPI: disruptors of human ARNT/TACC3 interaction; Q9Y6A5; AlphaScreen His-ARNT PAS-B/GST-TACC3 binding, luminescence; TACC3 fragment carries E629A point mutation; inhibition, % at 9.99 µM; actives 0.66% (n = 390,000); AID 623870;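 active = mean inhibition of replicates at least 50% and at least half of replicates each reaching 50%; inconclusive = half or more replicates reach 50% but mean below 50%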;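 also: 0% = complete ARNT plus TACC3 wells and 100% = ARNT alone without TACC3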
Casp6 inh: caspase-6 (human) enzyme inhibition | P55212 | purified caspase-6, Z-VEID-R110 cleavage fluorescence | inhibition, % at 12.5 µM | actives 0.53% (n = 350,000) | AID 686996;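 active = mean inhibition across replicates at least about 35%, with every replicate also reaching that limit, limit read from the data; inconclusive = only one of the two criteria met; inactive = neither criterion met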;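 also: 0% = median of neutral control wells and 100% = no fluorescence left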
Target sequence (P55212 24-179 limits assumed): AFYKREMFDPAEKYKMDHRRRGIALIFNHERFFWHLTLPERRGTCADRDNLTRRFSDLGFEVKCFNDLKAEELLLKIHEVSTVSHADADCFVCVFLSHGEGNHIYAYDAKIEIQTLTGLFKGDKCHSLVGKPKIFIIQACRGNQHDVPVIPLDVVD
Target sequence (P55212 194-293 limits assumed): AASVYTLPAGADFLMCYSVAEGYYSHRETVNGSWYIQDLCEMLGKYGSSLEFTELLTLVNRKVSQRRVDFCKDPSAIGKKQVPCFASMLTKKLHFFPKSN
NSD2 inh: blocks human histone methyltransferase NSD2. NSD2 peptide methylation, AlphaScreen, 120 min. inhibition, % at 12.5 µM. O96028. actives 0.54% (n = 310,000); in the data active = inhibition above about 50%
SIRT5 inh: blocks human SIRT5 desuccinylation of peptide | inhibition, % at 15 µM | actives 1.1% (n = 330,000) | Purified SirT5, succinyl-peptide AMC, trypsin-coupled fluorescence; in the data active = inhibition above about 15%; inconclusive = no clear call, values can overlap the other calls
Target sequence (Q9NXA8 whole entry, looked up): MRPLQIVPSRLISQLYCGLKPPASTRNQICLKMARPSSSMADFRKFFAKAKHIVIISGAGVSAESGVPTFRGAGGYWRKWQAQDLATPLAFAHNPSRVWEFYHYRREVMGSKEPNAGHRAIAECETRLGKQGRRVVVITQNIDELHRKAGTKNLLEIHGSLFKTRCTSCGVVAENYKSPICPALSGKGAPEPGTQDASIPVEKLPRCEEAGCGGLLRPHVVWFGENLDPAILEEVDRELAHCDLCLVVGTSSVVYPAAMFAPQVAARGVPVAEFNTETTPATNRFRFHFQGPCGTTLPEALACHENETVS
* marks the source's active call; other numbers are inactive results; ? = inconclusive; / = not tested or not shown; ! = repeats disagree. A selection: hits, their analogues and other compounds. The true share with any hit is near 2.1%.

SMILES	PfHsp90 yeast 2	ARNT TACC3 PPI	Casp6 inh	NSD2 inh	SIRT5 inh
O=C(O)/C=C/C(=O)Nc1ccc(C2(c3ccc(NC(=O)/C=C/C(=O)O)cc3)c3ccccc3-c3ccccc32)cc1	-11	-1	47*	6	16*
O=C(O)c1cccc(OCCN2CCCC2=O)c1	-16	-2	-2	-5	0
CCNc1nc(NCC)nc(OCCOC(C)=O)n1	2	-6	3	1	-5
CC(C)S(=O)(=O)c1cnc(-c2ccccn2)nc1N	9	74*	0	2	0
O=C(O)CN1C(=O)/C(=C\C(Br)=C\c2ccccc2)SC1=S	-8	4	19	55*	5
COc1ccc(N2CCN(C(=O)NCc3ccc(C)cc3)CC2)cc1	34	-1	-2	-6	-3
O=C(O)CCCC(=O)Nc1ccccc1C(=O)N1CCCC1	33	-3	/	-3	/
CN1CCN(CCC(=O)N/N=C/c2cc([N+](=O)[O-])ccc2OC(F)F)CC1	-3	/	-10	6	23*
COc1cccc(Nc2nc(CN3CCOCC3)nc3sc4c(c23)CCCC4)c1	4	5	0	-2	22*
CN(C)c1ccc(CNCCC(Cc2ccccc2)c2ccco2)cc1 (centres undefined)	-108	20	-1	57*	-2
Cc1cc(C)n(CC(=O)c2cccc(N)c2)n1	/	21	0	-4	20*
COc1ccc(-n2c(CN3CCN(Cc4ccccc4)CC3)nc3ccc([N+](=O)[O-])cc3c2=O)c(OC)c1	-2	1	-2	8	35*
C[C@H](CO)N1C[C@H](C)[C@@H](CN(C)C(=O)Nc2ccc(C(F)(F)F)cc2)OCCCC[C@H](C)Oc2ccc(NS(=O)(=O)c3ccc(Cl)cc3)cc2C1=O	/	-6	2	/	0
Cc1ccc(-c2cnc(N)n2C)cc1C	6	63*	/	6	/
O=C1NC(c2ccccn2)Nc2sc3c(c21)CCC3 (centres undefined)	2	65*	/	8	/
COc1ccc(C(=O)C(C)OC(=O)c2nc3nccc(C)n3n2)cc1 (centres undefined)	-1	-4	91*	-1	9
O=C(NCC[C@@H]1CC[C@@H](NC(=O)C2CCCCC2)[C@H](CO)O1)c1ccc(F)cc1	/	7	0	/	1
CCc1ccc(NC(=O)c2sc3nc4n(c(=O)c3c2C)CCC4)cc1	15	12	3	-3	-4
CCS(=O)(=O)Nc1cccc(C2=NN(C(C)=O)C(c3cccs3)C2)c1 (centres undefined)	-11	-6	-1	-3	-1
O=C1NC(=S)NC1=Cc1ccco1	/	60*	44*	/	4
Nc1ncnc(Sc2ccc(Cl)cc2)c1[N+](=O)[O-]	10	49*	4	-1	/
Cc1ccc(NS(=O)(=O)c2ccc3c(c2)N(C)CCO3)cc1	17	3	0	7	22*
O=[N+]([O-])c1ccc(/C=N/n2cnc3ccccc32)s1	105*	1	1	0	/
CCOC(=O)c1cccc(NC(=O)c2ccc3c(c2)OCO3)c1	-17	4	2	-2	19*
C[C@@H]1CCCCO[C@H](CN(C)S(=O)(=O)c2cccs2)[C@@H](C)CN([C@H](C)CO)C(=O)c2cc(NC(=O)Nc3ccc4c(c3)OCO4)ccc2O1	/	-4	-1	/	-1
SMILES	PfHsp90 yeast 2	ARNT TACC3 PPI	Casp6 inh	NSD2 inh	SIRT5 inh
COC(=O)CN1C(=O)NC2(CCCc3ccccc32)C1=O (centres undefined)	0	-11	-1	-2	-4
CN=c1sc2c(n1C)C(=O)c1ccccc1C2=O	-101	2	63*	/	-3
CC(C)CC#Cc1ccc2c(c1)O[C@@H](CN(C)C(=O)C1CCCCC1)[C@H](C)CN([C@@H](C)CO)S2(=O)=O	/	6	1	/	17*
O=C(CC1CC1)N1CC2(C1)[C@H](c1ccccc1)[C@@H](CO)N2Cc1ccccc1	/	/	2	/	0
O=C(CN1CCOCC1)NCC[C@H]1CC[C@H](NC(=O)Cc2ccccn2)[C@@H](CO)O1	/	4	0	/	1
CCCC#Cc1cnc2c(c1)C(=O)N([C@H](C)CO)C[C@@H](C)[C@@H](CN(C)S(=O)(=O)c1cccc(OC)c1)O2	/	-2	0	/	2
Cc1noc(C)c1NC(=O)Nc1ccc2c(c1)C(=O)N([C@@H](C)CO)C[C@@H](C)[C@H](CN(C)C(=O)Nc1ccc(C(F)(F)F)cc1)O2	/	1	0	/	7
Cc1ccc(NC(=O)c2ccc3c(c2)CCN3S(C)(=O)=O)cc1	/	/	-1	-3	20*
Cc1noc(C)c1S(=O)(=O)N(C)C[C@H]1OCCCC[C@@H](C)Oc2ccc(NC(=O)c3ccccc3)cc2C(=O)N([C@@H](C)CO)C[C@@H]1C	/	-5	-1	/	5
CCCN1CCC(NC(=O)Nc2ccc([N+](=O)[O-])cc2)CC1	5	/	-5	11	17*
CN1CCN(CC(=O)Nc2ccc(Cl)cc2Cl)CC1	3	1	43*	-1	-2
Cc1cccc(S(=O)(=O)N2CCCCN3[C@H](CO)[C@@H](c4ccc(-c5ccccc5)cc4)[C@H]3C2)c1	/	28	2	/	22*
O=C(Cc1ccncc1)N1CC[C@@H]2[C@H]1c1cc(-c3cccc(F)c3)ccc1N[C@@H]2CO	/	20	/	/	/
CNC[C@H]1Oc2cc(C#Cc3ccccc3F)ccc2S(=O)(=O)N([C@H](C)CO)C[C@@H]1C	/	-6	16	/	-1
C[C@@H]1CCCCO[C@H](CN(C)C(=O)Nc2ccc(F)cc2)[C@@H](C)CN([C@H](C)CO)C(=O)c2cc(NS(=O)(=O)c3cn(C)cn3)ccc2O1	/	-4	1	/	-9
O=C1C(Cl)=C(NCCCO)C(=O)c2ccccc21	-3	/	/	20	/
C[C@H](CO)N1C[C@H](C)[C@H](CN(C)S(=O)(=O)c2cccs2)Oc2c(NC(=O)C3CCOCC3)cccc2C1=O	/	-8	0	/	-4
CN(C)C=NC(=O)c1ccc(N2CCN(c3ncc(C(F)(F)F)cc3Cl)CC2)cc1	-5	-5	/	1	/
COc1ccc2c([N+](=O)[O-])c(Cl)[nH]c2c1	-17	25	63*	/	-1
COc1ccc(S(=O)(=O)Nc2ccc3c(c2)C(=O)N([C@H](C)CO)C[C@H](C)[C@@H](CN(C)Cc2ccc(Oc4ccccc4)cc2)O3)cc1	/	10	-1	/	22*
O=C(N/N=C/C1CC=CCC1)c1ccc(Cl)cc1O (centres undefined)	-3	11	62*	-1	-4
CN1C(=O)c2cc(NC(=O)Nc3ccccc3F)ccc2OC[C@@H]2O[C@H](CC(=O)O)CC[C@H]21	/	-5	/	/	/
CC=Cc1ccc2n(c1=O)C[C@@H]1[C@@H](CO)[C@H](C(=O)NC3CCCC3)N(Cc3ccncc3)[C@H]21 (mixture of isomers)	/	4	9	/	1
